Unmarked numbers belong to inactive results. Calls of active or inactive are those of the source.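 Rule for the calls: active = EC50 at or below 10 µM; inactive = EC50 above 10 µM.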
Test: fluorescence interference artefacts, compound only, dose response, artefact control for cardiac thin filament activator project, biochemical, no RTF in test wells (AID 504697);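 note: emission near 535 nm under roughly 485 nm excitation as for IANBD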
Conditions: compound-only fluorescence in RTF assay buffer with Ca2+ (no RTF in test wells), artifact counterscreen

Structure (SMILES)	EC50
CC(=O)N(C)c1ccc(C(O)(C(F)(F)F)C(F)(F)F)cc1	> 71.5 µM
COc1ccc(C(=O)Nc2cc(C(C)=O)c(/C=C/N(C)C)oc2=O)cc1	29.5 µM
CCN1C(=O)/C(=C/C=C2/SCCN2C)SC1=S	2.63 µM (active)
CCOc1cc(N2CCOCC2)c(OCC)cc1NC(=O)CCS(=O)(=O)c1ccc(Cl)cc1	> 71.5 µM
N#C/C(=C\c1ccc(N2CCOCC2)o1)c1nc2ccccc2[nH]1	1.37 µM (active)
Cc1ccc(NC(=O)CN(C)c2ccc(S(=O)(=O)N3CCCC3)cn2)cc1	> 71.5 µM
COc1cc(/C=C(\C#N)c2nc3ccccc3[nH]2)cc(OC)c1O	11.1 µM
O=C(C1=C(O)C(=O)N(CCN2CCOCC2)C1c1ccc([N+](=O)[O-])cc1)c1cccs1 (centres undefined)	> 71.4 µM
Cc1c(O)c2c3c(cccc3c1O)C(=O)N(c1ccccc1)C2=O	13.9 µM
Cc1cccc(/C=N/NC(=O)C(C)Nc2cccc3ccccc23)n1 (centres undefined)	26.9 µM
c1ccc(Cn2c(-c3ccccc3)nc3nc4ccccc4nc32)cc1	> 71.5 µM
O=C(N/N=C/c1sc2ccccc2c1O)c1ccccc1	17.9 µM
COc1ccc(/C=N/NC(=O)c2cccnc2)cc1CN1CCOCC1	> 71.5 µM
CCC[C@@H](CN1CCC[C@H]1CN1C(N)=NC[C@@H]1Cc1ccccc1)N1C[C@@H](Cc2ccccc2)N(CCCC2CCCC2)C1=N	> 71.4 µM
